Screening data deposited in PubChem BioAssay by National Center for Advancing Translational Sciences (NCATS).
PI5P4Ka inh = inhibitors of human PI5P4K alpha. P48426. PI5P4Kalpha enzyme, ADP-Glo luminescence, 60 min; active compounds read low. max response, %. 1.2% of 330,000 active; active means max response of -50% or lower; inconclusive means between -30% and -50%; inactive means -30% or higher; further: value at the top dose of about 77 µM
Target sequence (P48426 whole entry, looked up): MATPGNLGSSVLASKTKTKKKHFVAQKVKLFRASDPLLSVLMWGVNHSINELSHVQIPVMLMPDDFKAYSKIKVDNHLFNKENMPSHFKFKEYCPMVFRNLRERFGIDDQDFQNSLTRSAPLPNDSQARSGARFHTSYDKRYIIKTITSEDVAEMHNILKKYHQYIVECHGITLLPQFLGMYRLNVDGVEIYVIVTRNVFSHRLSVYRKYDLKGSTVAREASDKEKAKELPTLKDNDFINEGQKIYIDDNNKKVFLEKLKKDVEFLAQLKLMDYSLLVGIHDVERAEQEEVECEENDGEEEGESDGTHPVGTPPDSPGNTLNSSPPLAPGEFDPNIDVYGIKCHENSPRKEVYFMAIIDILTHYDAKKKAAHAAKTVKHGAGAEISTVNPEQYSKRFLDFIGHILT
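PI5P4Kalpha ADP-Glo assay; 5 microM ATP final; 60 min RT reaction; HEPES pH 7.4/EGTA/CHAPS, 5% DMSO; controls lacking substrate or enzyme; luminescent end-point.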
ALOX12 inh = ALOX12 (human) lipoxygenase inhibition; P18054; purified 12hLO, xylenol orange hydroperoxide absorbance; Potency, µM (titrated, usually from 108 µM), most hits filed as inhibitors; 1.1% of 580,000 active; AID 1671190
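Hydroperoxide product was detected by ferrous iron/xylenol orange as the 573 to 405 nm absorbance ratio. Arachidonic acid at 40 uM (final) was turned over for 30 min at room temperature by 150 nM human 12hLO, pH 7.0 Hepes buffer, after 15 min compound preincubation.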
Pol kappa inh = blocks human DNA polymerase kappa activity. purified Pol kappa, fluorescent DNA synthesis assay, 10 min. Potency, µM (doses to about 107 µM), usual class: inhibitors. 0.53% of 400,000 active
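Readout: fluorescence, taken kinetically at 0 and 10 min. Conditions: 10 nM Pol kappa, 15 min RT compound preincubation, 50 nM substrate final. Controls: enzyme-free buffer wells.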
Pol eta inh = DNA polymerase eta (human) inhibition | Q9Y253 | recombinant Pol eta, fluorescent DNA replication assay | Potency, µM (doses to about 114 µM), hits mostly inhibitors | 1.2% of 390,000 active | AID 588591
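Pol eta (10 nM) was preincubated with compounds for 15 min at room temperature, after which fluorescent replication substrate (50 nM final) was added to start the reaction. Fluorescence was read kinetically at 0 and 10 min.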
POLI inh = inhibitors of human DNA polymerase iota. Pol iota fluorescent replication assay, 10 min. Potency, µM (doses to about 115 µM), hits mostly inhibitors. 1% of 390,000 active. AID 588590
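Fluorescent replication assay read twice, at 0 min and 10 min after adding 50 nM (final) substrate. Enzyme (10 nM) and compounds were first incubated 15 min at room temperature; enzyme-free buffer wells were negative controls.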
Pol beta inh-1 = DNA polymerase beta (human) inhibition. Potency, µM (series often up to 114 µM), actives largely listed as inhibitors. Pol beta primer extension/strand displacement, fluorescence kinetic. 1.3% of 340,000 active. P06746
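Reaction started by 50 nM substrate onto compound-treated Pol beta (10 nM, 15 min preincubation, room temperature); plates read at 0 min and 10 min. Normalized concentration-effect data fitted by four-parameter Hill equation.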
Pol beta inh-2 = Inhibitors of human DNA polymerase beta, hit validation. shares compounds with Pol beta inh-1. Pol beta primer extension/strand displacement, fluorescence kinetic. Potency, µM, most hits filed as inhibitors. 87% of 250 active. AID 540280; calls by dose curve
Klenow inh = counter-screen for DNA polymerase beta inhibitors: Klenow fragment inhibition; shares compounds with Pol beta inh-1; 250 tested, under 10 active; AID 540300; Klenow exo- polymerase counter-screen, fluorescent DNA substrate; activity change, negative = inhibition, % at 57.1 µM
HIV RT counter = inhibits HIV-1 reverse transcriptase in counter-screen; activity % (negative = inhibition, positive = activation), % at 57.1 µM; shares compounds with Pol beta inh-1; 250 tested, under 10 active; HIV-1 RT polymerase activity, counter-screen
POLB inh gel = DNA polymerase beta inhibition, radiolabeled validation; shares compounds with Pol beta inh-1; radiolabeled primer extension gel assay, phosphorimager; inhibition, % at 10 µM; 91% of 110 active;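 active means inhibition at 10 µM of 30% or more; inconclusive means no clear call, values can overlap the other calls; inactive means inhibition at 10 µM under 30%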
Pol iota confirm = Confirm cherry-picked inhibitors of human polymerase iota. 77% of 1,500 active. AID 720496. shares compounds with Pol kappa inh. Pol iota primer extension, TAMRA/BHQ fluorescence. Potency, µM, hits mostly inhibitors
Each line names hits and unclear results; the compound was inactive in the other large screens (follow-up assays come after a bar, where shown). An excerpt weighted towards active compounds, which were near 2.9% of everything screened. Unless noted, the call rests on the fitted dose curve; in most records, active means well fitted curve in the direction sought with a large enough effect; inconclusive means small, poorly fitted or top-dose-only effect, or another doubt; inactive means no such curve, though single readings can be large; an effect the other way counts as inactive or inconclusive.

CC(Oc1ccc2ccc(=O)oc2c1)C(=O)N1CCc2ccccc21 (centres undefined)	none (no result: PI5P4Ka inh, Pol kappa inh, Pol eta inh, POLI inh, Pol beta inh-1)
CC(CNC(=O)c1ccc2c(c1)nc1n2CCCC1)c1ccccc1 (centres undefined)	none (no result: PI5P4Ka inh, Pol kappa inh, Pol eta inh, POLI inh, Pol beta inh-1)
CCOC(=O)N(C)CC(=O)NC1CCCCC1	none (no result: PI5P4Ka inh, Pol kappa inh, Pol eta inh, POLI inh, Pol beta inh-1)
Cc1c2cnn(CC(=O)Nc3c(F)c(F)cc(F)c3F)c(=O)c2c(C)n1Cc1ccc(F)cc1	Pol beta inh-1 8.91µM (no result: PI5P4Ka inh, Pol kappa inh, Pol eta inh, POLI inh) | Pol beta inh-2 25.1 | Klenow inh inactive | HIV RT counter inactive | POLB inh gel 99.9
COc1ccc(NC(=O)c2ccc(NCCN3C(=O)CCC3=O)c([N+](=O)[O-])c2)cc1	PI5P4Ka inh inconclusive, Pol kappa inh inconclusive, Pol eta inh inconclusive, Pol beta inh-1 12.6µM | Pol beta inh-2 inconclusive | Klenow inh inactive | HIV RT counter inactive | POLB inh gel inconclusive
Cc1ccc(C(=O)Nc2sc3c(c2C(=O)NCc2ccco2)CCCC3)cc1	ALOX12 inh inconclusive
COc1cc(/C=C2/C(=O)ON=C2c2ccccc2)ccc1O	PI5P4Ka inh inconclusive, ALOX12 inh inconclusive, POLI inh inconclusive
Cc1cc(=O)[nH]c(SCC(=O)c2ccc(O)c(O)c2)n1	ALOX12 inh 4.47µM, Pol kappa inh inconclusive, Pol eta inh 17.8µM, POLI inh 50.1µM, Pol beta inh-1 11.2µM | Pol beta inh-2 28.2 | Klenow inh inactive | HIV RT counter inconclusive | POLB inh gel inactive
S=C(Nc1ccc(Oc2ccccc2)cc1)NC1CCCC1	ALOX12 inh inconclusive
CCOc1cc(/C=C(\C#N)C(=O)Nc2cccc(C(=O)O)c2)ccc1OCc1ccc(Br)cc1	Pol eta inh inconclusive, POLI inh 7.08µM, Pol beta inh-1 10µM | Pol beta inh-2 3.55 | Klenow inh inactive | HIV RT counter inactive | Pol iota confirm 7.52
Cc1sc(NC(=O)CCCC(=O)O)c(C#N)c1C	none
Cc1cc(C)nc(SCC(=O)c2ccc(O)c(O)c2)n1	PI5P4Ka inh inconclusive, ALOX12 inh 8.91µM, Pol kappa inh inconclusive, Pol eta inh 15.8µM, POLI inh inconclusive, Pol beta inh-1 4.47µM | Pol beta inh-2 31.6 | Klenow inh inactive | HIV RT counter inactive | POLB inh gel 42.0
COc1ccc(CCNC(=O)c2cc3c(=O)n4ccccc4nc3n(Cc3ccco3)c2=N)cc1OC	Pol eta inh inconclusive
CCN(CC)C(=S)SCC(=O)c1ccc(Br)cc1	ALOX12 inh inconclusive
N#CC1=C(N)N2C(=C(C#N)C1c1ccc(Br)cc1)Nc1ccccc12 (centres undefined)	Pol eta inh 56.2µM, POLI inh inconclusive, Pol beta inh-1 12.6µM | Pol beta inh-2 15.8 | Klenow inh inactive | HIV RT counter inactive | Pol iota confirm inconclusive
Nc1c(C(=O)NCC2CCCO2)sc2nc3c(c(-c4ccco4)c12)CC/C3=C\c1ccco1 (centres undefined)	PI5P4Ka inh -100.4, ALOX12 inh inconclusive, Pol kappa inh 0.708µM, Pol eta inh 0.708µM, POLI inh 0.794µM, Pol beta inh-1 2.82µM | Pol beta inh-2 11.2 | Klenow inh inactive | HIV RT counter inactive
O=C(Nc1sc2c(c1C(=O)NCc1ccco1)CCCC2)c1ccc2c(c1)OCO2	ALOX12 inh inconclusive, POLI inh inconclusive, Pol beta inh-1 12.6µM (no result: PI5P4Ka inh) | Pol beta inh-2 inconclusive | Klenow inh inactive | HIV RT counter inactive
COc1cccc(C(=O)Nc2ccc3c(c2)C(=O)c2ccccc2C3=O)c1	Pol eta inh inconclusive, POLI inh inconclusive, Pol beta inh-1 10µM | Pol beta inh-2 14.1 | Klenow inh inconclusive | HIV RT counter inactive | Pol iota confirm inconclusive
O=C(O)c1ccc2c(c1)C(=O)N(c1cccc(-c3nc4ccccc4s3)c1)C2=O	Pol beta inh-1 17.8µM | Pol beta inh-2 14.1 | Klenow inh inactive | HIV RT counter inactive
CCOC(=O)c1sc(NC(=O)CSc2nc(C)cc(C)n2)c(C#N)c1C	POLI inh inconclusive (no result: PI5P4Ka inh)
N#C/C(=C\c1ccc(OC(=O)c2ccc(Br)s2)cc1)c1nc2ccccc2[nH]1	Pol eta inh 5.62µM, Pol beta inh-1 2µM | Pol beta inh-2 8.91 | Klenow inh inactive | HIV RT counter inactive
COc1cc(C(=O)NNC(=S)NC(=O)c2ccccc2C)cc(OC)c1OC	none
O=C(Cc1cccs1)N1CCN(c2ccc([N+](=O)[O-])cc2)CC1	PI5P4Ka inh inconclusive, ALOX12 inh inconclusive, Pol kappa inh inconclusive, Pol eta inh 79.4µM, POLI inh inconclusive, Pol beta inh-1 20µM | Pol beta inh-2 inconclusive | Klenow inh inactive | HIV RT counter inactive | POLB inh gel 65.3
Nc1nc(SCc2ccc(Cl)cc2Cl)nc2nc3c(cc12)CCCC3	ALOX12 inh inconclusive, Pol eta inh inconclusive, POLI inh 79.4µM, Pol beta inh-1 10µM | Pol beta inh-2 35.5 | Klenow inh inactive | HIV RT counter inactive | Pol iota confirm 33.6
COc1ccc(-n2nnnc2SCC(=O)c2ccc(O)c(O)c2)cc1	ALOX12 inh 4.47µM, Pol kappa inh 39.8µM, Pol eta inh 39.8µM, POLI inh inconclusive, Pol beta inh-1 20µM (no result: PI5P4Ka inh) | Pol beta inh-2 12.6 | Klenow inh inactive | HIV RT counter inactive
Cc1cc(C)c2cc(C#N)c(SCC(=O)NCc3ccco3)nc2c1	Pol eta inh inconclusive, POLI inh inconclusive, Pol beta inh-1 20µM | Pol beta inh-2 28.2 | Klenow inh inactive | HIV RT counter inactive | POLB inh gel 85.6
COC(=O)c1sc2ncccc2c1OCc1cccc(Cl)c1	none (no result: PI5P4Ka inh)
Cc1ccc(S(=O)(=O)N2CCCC2C(=O)OCc2ccco2)cc1 (centres undefined)	Pol eta inh 31.6µM, POLI inh 25.1µM, Pol beta inh-1 20µM (no result: PI5P4Ka inh, ALOX12 inh) | Pol beta inh-2 31.6 | Klenow inh inactive | HIV RT counter inactive | POLB inh gel 50.5
